# In PubChem BioAssay (EPA / NIEHS):
# Active and inactive are the calls of the source. Rule for the calls: active = hit-call score of the fitted dose curve at least 0.9, where 1 is the maximum; inactive = score below 0.9.
# Tests used:
# Conditions in all cases: mRNA level, 48 h; actives raise or lower the signal
# [1] = read-out: Pro-epidermal growth factor (Homo sapiens) (UniProt P01133); experiment: LTEA_HepaRG_EGF: Life Technologies and Expression Analysis (LTEA) Assay for Epidermal growth factor (EGF) using HepaRG (AID 2283489)
# Summary of the method: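 Differentiated human HepaRG cells, plated 48 h then switched to serum-free induction medium, were exposed for 48 h to test chemicals (8-point half-log series, top 100 uM, 0.5% DMSO). EGF mRNA was quantified by qRT-PCR, normalized to ACTB, GAPDH, POLR2A.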
# [2] = read-out: Early growth response protein 1 (EGR1) transcription factor, EGR1 (gene 1958); experiment: LTEA_HepaRG_EGR1: Life Technologies and Expression Analysis (LTEA) Assay for Early growth response protein 1 (EGR1) transcription factor using HepaRG (AID 2283490)
# Summary of the method: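 Differentiated human HepaRG cells in serum-free induction medium were exposed in duplicate for 48 h to eight concentrations (top 100 uM, half-log steps) in 0.5% DMSO. EGR1 mRNA was quantified by qRT-PCR, normalized to ACTB, GAPDH and POLR2A, and fitted bidirectionally versus DMSO.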
# [3] = read-out: Ezrin (EZR), EZR (gene 7430); experiment: LTEA_HepaRG_EZR: Life Technologies and Expression Analysis (LTEA) Assay for Ezrin (EZR) using HepaRG (AID 2283491)
# Summary of the method: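 EZR transcript levels came from Fluidigm qRT-PCR and were normalized to three housekeeping genes after 48 h chemical exposure of HepaRG cells. Dosing used an 8-point half-log series with a 100 uM top concentration in 0.5% DMSO, tested in duplicate; both directions were fitted versus vehicle.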
# [4] = read-out: Cytochrome P450 3A7 (Homo sapiens) (UniProt P24462); experiment: LTEA_HepaRG_CYP3A7: Life Technologies and Expression Analysis (LTEA) Assay for CYP3A7 using HepaRG (AID 2283492)
# Summary of the method: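 HepaRG cells plated 48 h, then dosed in serum-free induction medium for 48 h at 8 concentrations (top 100 uM, half-log steps, 0.5% DMSO). CYP3A7 mRNA by qRT-PCR, normalised to ACTB/GAPDH/POLR2A; bidirectional fit versus DMSO.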
# CYP3A5 (gene 1577) = experiment: LTEA_HepaRG_CYP3A5: Life Technologies and Expression Analysis (LTEA) Assay for CYP3A5 using HepaRG (AID 2283493)
# Summary of the method: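 mRNA induction or loss of CYP3A5 assessed in HepaRG after 48 h dosing, 100 uM top concentration, duplicate wells; TaqMan qRT-PCR with ACTB, GAPDH, POLR2A normalization; 0.5% DMSO as negative control.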
# [5] = read-out: Fatty Acid-Binding Protein 1 (FABP1), FABP1 (gene 2168); experiment: LTEA_HepaRG_FABP1: Life Technologies and Expression Analysis (LTEA) Assay for Fatty Acid-Binding Protein 1 (FABP1) using HepaRG (AID 2283494)
# Summary of the method: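 Differentiated human HepaRG cells were exposed in duplicate for 48 h in serum-free induction medium to 8-point half-log concentration series topping at 100 uM in 0.5% DMSO. FABP1 mRNA measured by TaqMan qRT-PCR, normalized to ACTB/GAPDH/POLR2A; bidirectional fit versus DMSO.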
# [6] = read-out: Cytochrome P450 4A22 (Homo sapiens) (UniProt Q5TCH4); experiment: LTEA_HepaRG_CYP4A22: Life Technologies and Expression Analysis (LTEA) Assay for Cytochrome P450 4A22 (CYP4A22) using HepaRG (AID 2283495)
# Summary of the method: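 qRT-PCR of CYP4A22 mRNA (Fluidigm TaqMan, normalized to three housekeeping genes) after 48 h chemical exposure of HepaRG cells; 8-point half-log series, top 100 uM, 0.5% DMSO vehicle. Bidirectional curve fitting vs DMSO baseline.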
# [7] = read-out: Glutathione S-Transferase (GSTA2), GSTA2 (gene 2939); experiment: LTEA_HepaRG_GSTA2: Life Technologies and Expression Analysis (LTEA) Assay for Glutathione S-Transferase (GSTA2) using HepaRG (AID 2283497)
# Summary of the method: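 Human HepaRG cells, plated 48 h, then exposed in serum-free induction medium for 48 h to eight half-log concentrations up to 100 uM in 0.5% DMSO, duplicate. GSTA2 mRNA by qRT-PCR, normalized to ACTB/GAPDH/POLR2A; bidirectional fit versus DMSO.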
# [8] = read-out: growth arrest and DNA damage 45 (GADD45G), GADD45G (gene 10912); experiment: LTEA_HepaRG_GADD45G: Life Technologies and Expression Analysis (LTEA) Assay for growth arrest and DNA damage 45 (GADD45G) using HepaRG (AID 2283499)
# Summary of the method: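 Differentiated human HepaRG cells in serum-free induction medium were exposed for 48 h to 8 half-log concentrations up to 100 uM in 0.5% DMSO, in duplicate. GADD45G mRNA was measured by TaqMan qRT-PCR, normalised to ACTB, GAPDH and POLR2A, and fitted bidirectionally against DMSO.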
# [9] = read-out: Glutamate-cysteine ligase regulatory (GCLM), GCLM (gene 2730); experiment: LTEA_HepaRG_GCLM: Life Technologies and Expression Analysis (LTEA) Assay for Glutamate-cysteine ligase regulatory (GCLM) using HepaRG (AID 2283500)
# Summary of the method: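 Human liver HepaRG cultures receive test chemicals for 48 hours at up to 100 uM in 0.5% DMSO. GCLM expression is measured by qRT-PCR and analysed for increases or decreases against vehicle.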
# [10] = read-out: Glutathione S-transferase M3 (GSTM3), GSTM3 (gene 2947); experiment: LTEA_HepaRG_GSTM3: Life Technologies and Expression Analysis (LTEA) Assay for Glutathione S-transferase M3 (GSTM3) using HepaRG (AID 2283501)
# Summary of the method: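 Differentiated HepaRG cells in serum-free induction medium were exposed in duplicate for 48 h to 8 half-log concentrations up to 100 uM in 0.5% DMSO. GSTM3 mRNA was measured by TaqMan qRT-PCR, normalized to ACTB/GAPDH/POLR2A, and fitted bidirectionally versus DMSO.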
# [11] = read-out: Heat shock 70 kDa protein 1 (HSPA1A), gene 3303; experiment: LTEA_HepaRG_HSPA1A: Life Technologies and Expression Analysis (LTEA) Assay for Heat shock 70 kDa protein 1 (HSPA1A) using HepaRG (AID 2283502)
# Summary of the method: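 HSPA1A induction in human HepaRG liver cells is measured after 48 h of chemical treatment (100 uM maximum, 0.5% DMSO vehicle). Expression comes from qRT-PCR normalized to endogenous controls.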
# [12] = read-out: Hypoxia-inducible factor 1-alpha (Homo sapiens) (UniProt Q16665); experiment: LTEA_HepaRG_HIF1A: Life Technologies and Expression Analysis (LTEA) Assay for Hypoxia-inducible factor 1 (HIF1A) Trancription factor using HepaRG (AID 2283503)
# Summary of the method: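 HepaRG, 48 h exposure, 8-pt half-log series from 100 uM, 0.5% DMSO vehicle, duplicates. Readout: HIF1A transcript by qRT-PCR (Fluidigm array), housekeeping-normalised. Bidirectional curve fit vs DMSO baseline.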
# [13] = read-out: 3-Hydroxy-3-Methylglutaryl-CoA Synthase 2 (HMGCS2), HMGCS2 (gene 3158); experiment: LTEA_HepaRG_HMGCS2: Life Technologies and Expression Analysis (LTEA) Assay for 3-Hydroxy-3-Methylglutaryl-CoA Synthase 2 (HMGCS2) using HepaRG (AID 2283504)
# Summary of the method: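 Differentiated human HepaRG cells were exposed in duplicate for 48 h in serum-free induction medium to eight concentrations (top 100 uM, half-log steps, 0.5% DMSO). HMGCS2 mRNA was quantified by TaqMan qRT-PCR, normalised to ACTB, GAPDH and POLR2A, then fitted bidirectionally against DMSO.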
# HGF (gene 3082) = experiment: LTEA_HepaRG_HGF: Life Technologies and Expression Analysis (LTEA) Assay for Hepatocyte Growth Facto (HGF) using HepaRG (AID 2283505)
# Summary of the method: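 Differentiated human HepaRG cells in serum-free induction medium were exposed in duplicate for 48 h to eight concentrations (top 100 uM, half-log steps, 0.5% DMSO). HGF mRNA was quantified by qRT-PCR, normalized to ACTB, GAPDH and POLR2A.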
# [14] = read-out: Insulin Like Growth Factor 1 (IGF1), IGF1 (gene 3479); experiment: LTEA_HepaRG_IGF1: Life Technologies and Expression Analysis (LTEA) Assay for Insulin Like Growth Factor 1 (IGF1) using HepaRG (AID 2283506)
# Summary of the method: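 Using human HepaRG liver cells, IGF1 transcript induction or suppression is measured 48 h after dosing across eight concentrations capped at 100 uM. Values derive from bidirectional concentration-response fitting with DMSO as baseline.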
# [15] = read-out: Intercellular Adhesion Molecule 1 (ICAM1), ICAM1 (gene 3383); experiment: LTEA_HepaRG_ICAM1: Life Technologies and Expression Analysis (LTEA) Assay for Intercellular Adhesion Molecule 1 (ICAM1) using HepaRG (AID 2283507)
# Summary of the method: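 Differentiated HepaRG cells in serum-free induction medium were exposed in duplicate for 48 h to eight half-log concentrations up to 100 uM in 0.5% DMSO. Transcript levels were measured by qRT-PCR normalized to ACTB, GAPDH and POLR2A; bidirectional fits relative to DMSO.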
# [16] = read-out: DNA damage-inducible transcript 3 (DDIT3), DDIT3 (gene 1649); experiment: LTEA_HepaRG_DDIT3: Life Technologies and Expression Analysis (LTEA) Assay for DNA damage-inducible transcript 3 (DDIT3) using HepaRG (AID 2283488)
# Summary of the method: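 Changes in DDIT3 transcript, in either direction relative to 0.5% DMSO vehicle, were quantified by TaqMan qRT-PCR after 48 h chemical exposure of HepaRG cells at 8 concentrations, maximum 100 uM.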
# [17] = read-out: Glutamate-cysteine ligase catalytic (GCLC), GCLC (gene 2729); experiment: LTEA_HepaRG_GCLC: Life Technologies and Expression Analysis (LTEA) Assay for Glutamate-cysteine ligase catalytic (GCLC) using HepaRG (AID 2283498)
# Summary of the method: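 Differentiated human HepaRG cells, plated 48 h then switched to serum-free induction medium, were exposed in duplicate for 48 h to 8 half-log concentrations topping at 100 uM in 0.5% DMSO. GCLC mRNA was quantified by qRT-PCR against ACTB, GAPDH and POLR2A.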
# [18] = read-out: Cytochrome P450 7A1 (Homo sapiens) (UniProt P22680); experiment: LTEA_HepaRG_CYP7A1: Life Technologies and Expression Analysis (LTEA) Assay for Cytochrome P450 7A1 (CYP7A1) using HepaRG (AID 2283496)
# Summary of the method: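 Gene expression endpoint in human HepaRG liver cells treated for 48 h with test chemicals (up to 100 uM, 0.5% DMSO). Values come from bidirectional concentration-response fitting versus DMSO.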
# Sequence of Hypoxia-inducible factor 1-alpha (Homo sapiens) (Q16665 whole entry, looked up): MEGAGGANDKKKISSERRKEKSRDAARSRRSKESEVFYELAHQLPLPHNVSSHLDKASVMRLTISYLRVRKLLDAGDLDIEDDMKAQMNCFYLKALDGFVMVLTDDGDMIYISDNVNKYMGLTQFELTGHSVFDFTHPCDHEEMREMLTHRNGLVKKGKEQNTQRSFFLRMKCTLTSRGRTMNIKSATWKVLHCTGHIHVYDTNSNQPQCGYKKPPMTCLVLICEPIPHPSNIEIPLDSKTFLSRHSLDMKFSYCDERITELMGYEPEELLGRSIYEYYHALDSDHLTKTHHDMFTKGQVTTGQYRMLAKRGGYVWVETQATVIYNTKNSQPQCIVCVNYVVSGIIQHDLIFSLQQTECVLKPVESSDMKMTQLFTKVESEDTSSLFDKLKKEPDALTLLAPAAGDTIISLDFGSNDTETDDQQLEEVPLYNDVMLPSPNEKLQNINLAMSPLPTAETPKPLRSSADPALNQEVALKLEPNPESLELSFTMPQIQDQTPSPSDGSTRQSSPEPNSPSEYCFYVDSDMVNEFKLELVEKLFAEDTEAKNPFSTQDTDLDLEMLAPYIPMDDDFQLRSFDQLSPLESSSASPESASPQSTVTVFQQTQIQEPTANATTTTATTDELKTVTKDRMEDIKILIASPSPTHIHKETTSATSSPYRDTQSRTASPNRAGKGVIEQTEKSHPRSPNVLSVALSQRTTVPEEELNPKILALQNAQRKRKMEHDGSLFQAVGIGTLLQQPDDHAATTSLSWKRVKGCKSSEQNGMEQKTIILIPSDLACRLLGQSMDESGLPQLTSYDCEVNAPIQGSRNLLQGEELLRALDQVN
# Sequence of Cytochrome P450 3A7 (Homo sapiens) (P24462 whole entry, looked up): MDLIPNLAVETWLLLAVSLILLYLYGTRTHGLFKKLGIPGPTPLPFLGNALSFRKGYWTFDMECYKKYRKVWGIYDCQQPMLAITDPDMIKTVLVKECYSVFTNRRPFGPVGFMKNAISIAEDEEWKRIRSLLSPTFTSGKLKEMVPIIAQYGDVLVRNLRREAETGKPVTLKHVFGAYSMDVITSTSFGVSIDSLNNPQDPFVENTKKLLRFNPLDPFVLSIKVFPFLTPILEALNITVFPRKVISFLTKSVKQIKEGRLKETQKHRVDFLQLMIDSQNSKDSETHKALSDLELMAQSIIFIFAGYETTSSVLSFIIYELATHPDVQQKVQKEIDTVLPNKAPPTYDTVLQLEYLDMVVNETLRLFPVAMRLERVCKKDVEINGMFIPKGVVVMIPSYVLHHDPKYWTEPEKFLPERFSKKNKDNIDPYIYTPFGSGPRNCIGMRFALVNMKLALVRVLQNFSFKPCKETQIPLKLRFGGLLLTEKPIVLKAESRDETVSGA
smiles,measurement,setting,value
CC1(C)NC(=O)NC1=O,outcome,[1],inactive
same,outcome,[2],inactive
same,outcome,[3],inactive
same,outcome,[4],inactive
same,outcome,CYP3A5 (gene 1577),inactive
same,outcome,[5],inactive
same,outcome,[6],inactive
same,outcome,[7],inactive
same,outcome,[8],inactive
same,outcome,[9],inactive
same,outcome,[10],inactive
same,outcome,[11],inactive
same,outcome,[12],inactive
same,outcome,[13],inactive
same,outcome,HGF (gene 3082),inactive
same,outcome,[14],inactive
same,outcome,[15],inactive
O=C(O)Cc1ccccc1Nc1c(Cl)cccc1Cl,outcome,[16],inactive
same,outcome,[1],inactive
same,outcome,[3],inactive
same,outcome,CYP3A5 (gene 1577),inactive
same,outcome,[5],inactive
same,AC50,[6],9.92 µM (active)
same,outcome,[7],inactive
same,outcome,[17],inactive
same,outcome,[8],inactive
same,outcome,[9],inactive
same,outcome,[10],inactive
same,outcome,[12],inactive
same,outcome,[13],inactive
same,AC50,[14],16.5 µM (active)
same,outcome,[15],inactive
NCC1(Cc2noc(=O)[nH]2)CCCCC1,outcome,[16],inactive
same,outcome,[1],inactive
same,outcome,[3],inactive
same,outcome,[4],inactive
same,outcome,CYP3A5 (gene 1577),inactive
same,outcome,[5],inactive
same,outcome,[6],inactive
same,outcome,[18],inactive
same,outcome,[7],inactive
same,outcome,[17],inactive
same,outcome,[8],inactive
same,outcome,[9],inactive
same,outcome,[10],inactive
same,outcome,[12],inactive
same,outcome,[13],inactive
same,outcome,[14],inactive
same,outcome,[15],inactive
COc1cc(C=O)ccc1O,outcome,[16],inactive
same,outcome,[1],inactive
same,outcome,[3],inactive
same,outcome,CYP3A5 (gene 1577),inactive
same,outcome,[5],inactive
same,outcome,[6],inactive
same,outcome,[18],inactive
same,outcome,[7],inactive
same,outcome,[17],inactive
same,outcome,[8],inactive
same,outcome,[9],inactive
same,outcome,[10],inactive
same,outcome,[12],inactive
same,outcome,[13],inactive
same,outcome,[14],inactive
same,outcome,[15],inactive
